Data taken from PubChem BioAssay (NCATS).
Results filed as inconclusive are left out. Activity calls are given as the source filed them. Calls follow the shape of the dose curve; as a rule, active = well fitted curve in the direction sought with a large enough effect; inconclusive = small, poorly fitted or top-dose-only effect, or another doubt; inactive = no such curve, though single readings can be large; an effect the other way counts as inactive or inconclusive.

Columns and labels:
[1] = qHTS for Inhibitors of Plasmodium falciparum (DD2) proliferation (AID 504314);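 also: parasite DNA measured by SYBR Green fluorescence after red cell lysis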
In short: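 Quantitative HTS growth inhibition: SYBR Green I binding to parasite DNA after 72 h drug exposure of infected erythrocytes (0.3% parasitemia, 2.5% hematocrit). Signals normalized per plate to inhibitor and vehicle wells.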

[2] = qHTS for Inhibitors of Plasmodium falciparum (GB4) proliferation (AID 504315); also: nearly all actives have a fitted effect of over 50% in size
In short: (§1)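 Erythrocytes infected with P. falciparum line (0.3% parasitemia, 2.5% hematocrit final) incubated with compounds 72 h at 37 °C, 5% CO2; SYBR Green lysis buffer added, fluorescence read next day. Normalized to 0.29 uM artemisinin and DMSO.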

[3] = qHTS for Inhibitors of Plasmodium falciparum (7G8) proliferation (AID 504316); also: series mostly up to about 6.7 µM; nearly all actives have a fitted effect of over 65% in size
In short: as §1

[4] = qHTS for Inhibitors of Plasmodium falciparum (HB3) proliferation (AID 504318); also: nearly all actives have a fitted effect of over 60% in size
In short: as §1

[5] = qHTS for Inhibitors of Plasmodium falciparum (CP250) proliferation (AID 504320)
In short: as §1

Measured: Potency

COC(=O)CCC(=O)OC1(C)C(=O)C=C2C=C(C3CC3)N(C(CO)CO)C=C2C1=O (centres undefined)
inactive: [1] | [2] | [3] | [4] | [5]

COc1cccc([C@@H]2Oc3ccc(Br)cc3[C@H](O)[C@@H]2O)c1
inactive: [1] | [2] | [3] | [4] | [5]

CC#CCN1c2ccccc2[C@]23C[C@@H](C(=O)OC)N(C(=O)CC(C)C)C2=NC(C(=O)OC)=C(C(=O)OC)[C@H]13
inactive: [1] | [2] | [3] | [4] | [5]

CCCCC1=CC2=C(c3ccco3)C(=O)C(C)(OC(=O)c3ccc(OC)cc3)C(=O)C2=CN1CCc1c[nH]c2ccccc12 (centres undefined)
inactive: [1] | [2] | [3] | [4] | [5]

CCCCC1=CC2=CC(=O)C(C)(OC(=O)CC)C(=O)C2=CN1CC(C)C (centres undefined)
inactive: [1] | [2] | [3] | [4] | [5]

COC(=O)CCC(=O)OC1(C)C(=O)C=C2C=C(C3CC3)N(CCN3CCOCC3)C=C2C1=O (centres undefined)
inactive: [1] | [2] | [3] | [4] | [5]

CC1(C)O[C@@H]2[C@@H](O1)C(c1ccccc1)(c1ccccc1)OP(=O)(O)OC2(c1ccccc1)c1ccccc1
inactive: [1] | [2] | [3] | [4] | [5]

CCOC(=O)CN1C(=O)N[C@@H](c2cccc(C(F)(F)F)c2)C(C(C)=O)=C1C
inactive: [1] | [2] | [3] | [4] | [5]

C=CCN1c2ccccc2[C@]23C[C@@H](C(=O)OC)N(C(=O)COCc4ccccc4)C2=NC(C(=O)OC)=C(C(=O)OC)[C@H]13
inactive: [1] | [2] | [3] | [4] | [5]

CC#CCN1c2ccccc2[C@]23C[C@@H](C(=O)OC)N(C(=O)c4ccco4)C2=NC(C(=O)OC)=C(C(=O)OC)[C@H]13
inactive: [1] | [2] | [3] | [4] | [5]

COC(=O)C1=C(C(=O)OC)[C@@H]2N(C)c3ccc(OC)cc3[C@@]23C[C@@H](C(=O)OC)N(S(=O)(=O)c2cccs2)C3=N1
inactive: [1] | [2] | [3] | [5]

COC(=O)C1=C(C(=O)OC)[C@@H]2N(Cc3ccccc3)c3ccccc3[C@@]23C[C@@H](C(=O)OC)N(S(=O)(=O)c2ccc([N+](=O)[O-])cc2)C3=N1
inactive: [1]

COC(=O)CCC(=O)OC1(C)C(=O)C=C2C=C(C3CC3)N(C3CC3)C=C2C1=O (centres undefined)
inactive: [1] | [2]

C=CCN1c2ccccc2[C@]23C[C@@H](C(=O)OC)N(S(=O)(=O)c4ccc(Br)cc4)C2=NC(C(=O)OC)=C(C(=O)OC)[C@H]13
inactive: [1]

CCOC(=O)[C@@]1([C@@H](NC(=O)OC)c2cccc(F)c2)CCCC1=O
inactive: [1] | [2] | [3] | [4] | [5]

CCOC(=O)CN1C(=O)N[C@@H](c2ccccc2)[C@@H](C(=O)OC)[C@H]1C
inactive: [1] | [2] | [3] | [4] | [5]

CCN1C(=O)N(C)[C@@H](c2ccccc2)C(C(=O)OC)=C1C
inactive: [1] | [2] | [3] | [5]

C=CCOC(=O)C(C(C)=O)[C@@H](NC(=O)OC)c1cccc(C(F)(F)F)c1 (some centres undefined)
inactive: [1] | [2] | [3] | [4] | [5]

CCCCC1=CC2=CC(=O)C(C)(OC(=O)CC)C(=O)C2=CN1Cc1ccccc1 (centres undefined)
inactive: [1] | [2] | [3] | [4] | [5]

CC=Cc1cc2ccccc2c2c(C(=O)OC)c(C(=O)OC)c(C(=O)OC)n12
inactive: [1] | [2] | [3] | [5]

COC(=O)[C@H]1[C@@H](C)N(Cc2ccccc2)C(=O)N[C@H]1c1cccc(C(F)(F)F)c1
inactive: [1] | [2] | [3] | [4] | [5]

COC(=O)CCCC1=CC2=C(c3ccccc3)C(=O)C(C)(OC(=O)C3CCCC3)C(=O)C2=CN1CC(C)C (centres undefined)
inactive: [1] | [2] | [3] | [5]

COC(=O)CCCC1=CC2=CC(=O)C(C)(OC(=O)c3cccs3)C(=O)C2=CN1CC1CC1 (centres undefined)
inactive: [1] | [2] | [3] | [4] | [5]

CCN1C(=O)N[C@@H](c2cccs2)C(C(C)=O)=C1C
inactive: [1] | [2] | [3] | [4] | [5]

C=C[C@@]1(C)CC[C@H](O)[C@H]2C(=O)CCC[C@H]21
inactive: [1] | [2] | [3] | [5]

C=CCN1C=C2C(=O)C(C)(OC(=O)CCC(=O)OC)C(=O)C(Br)=C2C=C1c1ccc(OC)cc1 (centres undefined)
inactive: [1] | [2] | [3] | [4] | [5]
